Each structure is given as a SMILES string. Where “and” joins values, the source holds several entries; their conditions need not be identical. Equal entries are not always repeated. Inconclusive results are not listed. Some structures have more than one record in an assay (separate samples or runs), and their calls can disagree. Calls of active or inactive are those of the source. Unless noted, calls follow the shape of the dose curve; as a rule, active = well fitted curve in the direction sought with a large enough effect in the repeat runs; inconclusive = weak or mixed curves; inactive = no such curve, though single readings can be large; an effect the other way counts as inactive or inconclusive.

Assay [1] addresses Progesterone receptor (Homo sapiens) (UniProt P06401). Put plainly: qHTS assay to identify small molecule agonists of the progesterone receptor (PR) signaling pathway (AID 1346784; calls by dose curve; also: nearly all actives have a fitted effect of over 30% in size). In a few lines:
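Compounds were tested for PR agonism in HEK 293T cells bearing a beta-lactamase gene under UAS control. Treatment lasted 16 hr at 37C; signal came from fluorescence of a FRET substrate.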
In general terms: Quantitative high-throughput screening tests each substance at several concentrations.

A short description of assay [2]: qHTS assay to identify small molecule antagonists of the progesterone receptor (PR) signaling pathway - cell viability counter screen (AID 1346798). Also: nearly all actives have a fitted effect of over 50% in size. Also: potency is read from the fitted curve at half-maximal effect. The method, boiled down:
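Following a 4 hr attachment, PR-UAS-bla HEK293T cells in charcoal-stripped FBS medium were exposed to compounds with R5020 for 16 hr; CellTiter-Glo was added and luminescence read after 30 min at room temperature.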

Assay [3] in a line: qHTS assay to identify small molecule agonists of the progesterone receptor (PR) signaling pathway - cell viability counter screen (AID 1346799; calls by dose curve; also: nearly all actives have a fitted effect of over 45% in size; also: potency is read from the fitted curve at half-maximal effect). The method, boiled down:
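Here, 3,000 PR-UAS-bla HEK293T cells per well were treated with compounds for 16 hr after a 6 hr preincubation at 37C and 5% CO2; cell viability is the CellTiter-Glo luminescence signal.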

Assay [4] can be described thus: qHTS assay to identify small molecule agonists of the TGF-beta/Smad signaling pathway - cell viability counter screen (AID 1346829). Also: nearly all actives have a fitted effect of over 45% in size. Also: potency is read from the fitted curve at half-maximal effect. The method, boiled down:
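Same-well cytotoxicity: CellTiter-Glo added after the 2 hr room-temperature beta-lactamase substrate step, luminescence measured 30 min later; cells had 5 hr of compound at 37 C.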

The nature of assay [5]: qHTS assay to identify small molecule agonists of the TGF-beta/Smad signaling pathway (AID 1346859; active = well fitted activation curve with a large enough effect in the signal ratio in the repeat runs, not every such curve was filed as active; the % refers to the signal ratio; also: series mostly up to about 77 µM). In a few lines:
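Each well held 4,000 SBE-bla HEK 293T cells incubated overnight before compound addition; 5 hr later the cleavable FRET substrate went on for 2 hr at room temperature, and fluorescence was read at two emissions.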

The target in assay [6] is Thyrotropin-releasing hormone receptor (Homo sapiens) (UniProt P34981). Put plainly: qHTS assay to identify small molecule antagonists of the thyrotropin-releasing hormone receptor (TRHR) signaling pathway (AID 1346877; active = well fitted inhibition curve with a large enough effect in the repeat runs, not every such curve was filed as active; also: potency is read from the fitted curve at half-maximal effect). The method, boiled down:
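Antagonist mode: after a 5 min room-temperature compound exposure, cells were stimulated with 1 nM (final) TRH. Dye-loaded TRHR-HEK293 cells were used, and calcium-dependent fluorescence was followed for 3 min, with 15-point titrations run in triplicate.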

Assay [7] has the same target. Put plainly: qHTS assay to identify small molecule agonists of the thyrotropin-releasing hormone receptor (TRHR) signaling pathway (AID 1346891; calls by dose curve; also: series mostly up to about 58 µM). In a few lines: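 Screening of agonists relied on calcium signalling in HEK293 cells expressing human TRHR: dye loading 2 h at 37 °C preceded compound addition and a 3-min fluorescence time course.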
A short description of assay [8]: Human pregnane X receptor (PXR) small molecule agonists, qHTS cell viability counter screen (AID 1346977). Also: nearly all actives have a fitted effect of over 50% in size. Also: potency is read from the fitted curve at half-maximal effect. In a few lines:
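Tox21 qHTS format; PXR-Luc HepG2, 2,000/well, charcoal-stripped FBS 5%. Cpd exposure 24hr. Read: CellTiter-Fluor fluorescence, multiplexed with luciferase.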

Assay [9] deals with Progesterone receptor (Homo sapiens) (UniProt P06401). Put plainly: qHTS assay to identify small molecule antagonists of the progesterone receptor (PR) signaling pathway (AID 1346795; active = well fitted inhibition curve with a large enough effect in the signal ratio in the repeat runs, not every such curve was filed as active; the % refers to the signal ratio). In a few lines: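 In HEK293T cells bearing the PR-UAS-bla reporter, compound effects on promegestone-driven (1 nM) beta-lactamase expression are assessed after 16 hr using a fluorescent FRET substrate incubated 2 hr at room temperature.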
Chain of Progesterone receptor (Homo sapiens) (P06401 whole entry, looked up): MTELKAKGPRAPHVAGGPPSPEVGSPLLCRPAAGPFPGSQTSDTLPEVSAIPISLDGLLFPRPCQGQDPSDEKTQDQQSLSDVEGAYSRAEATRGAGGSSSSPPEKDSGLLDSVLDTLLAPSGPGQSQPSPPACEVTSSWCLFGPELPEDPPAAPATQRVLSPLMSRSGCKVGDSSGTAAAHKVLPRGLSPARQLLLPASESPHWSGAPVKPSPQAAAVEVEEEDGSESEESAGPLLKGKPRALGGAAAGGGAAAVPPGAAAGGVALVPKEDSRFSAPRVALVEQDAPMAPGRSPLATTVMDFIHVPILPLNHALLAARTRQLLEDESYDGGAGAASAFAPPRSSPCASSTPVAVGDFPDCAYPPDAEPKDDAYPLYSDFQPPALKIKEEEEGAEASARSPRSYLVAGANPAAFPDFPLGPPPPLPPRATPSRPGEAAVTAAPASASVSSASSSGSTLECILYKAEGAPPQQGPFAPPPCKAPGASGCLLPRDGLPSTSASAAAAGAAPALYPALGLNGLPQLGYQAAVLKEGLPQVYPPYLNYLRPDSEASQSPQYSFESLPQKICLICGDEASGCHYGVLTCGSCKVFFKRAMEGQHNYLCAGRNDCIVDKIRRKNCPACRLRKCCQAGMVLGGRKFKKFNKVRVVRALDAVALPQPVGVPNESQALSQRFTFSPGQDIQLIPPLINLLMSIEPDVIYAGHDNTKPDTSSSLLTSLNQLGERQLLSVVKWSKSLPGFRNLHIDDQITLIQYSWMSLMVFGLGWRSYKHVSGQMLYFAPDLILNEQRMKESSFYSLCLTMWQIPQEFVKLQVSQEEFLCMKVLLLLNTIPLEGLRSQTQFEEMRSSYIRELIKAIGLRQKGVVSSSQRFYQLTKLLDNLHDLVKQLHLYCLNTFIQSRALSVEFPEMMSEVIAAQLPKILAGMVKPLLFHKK

Assay [10] can be described thus: qHTS assay to identify small molecule antagonists of the TGF-beta/Smad signaling pathway - cell viability counter screen (AID 1346824). Also: nearly all actives have a fitted effect of over 50% in size. Also: potency is read from the fitted curve at half-maximal effect. The method, boiled down:
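Cytotoxicity counter-screen run in the same wells as the beta-lactamase Smad reporter read: CellTiter-Glo luminescence after 30 min at room temperature. HEK 293T SBE-bla cells had 5 hr compound exposure at 37 C with TGF-beta1 (0.25 ng/mL stock).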
% is scaled to controls: 0 for no effect and ±100 for the full control effect.

Chain of Thyrotropin-releasing hormone receptor (Homo sapiens) (P34981 whole entry, looked up): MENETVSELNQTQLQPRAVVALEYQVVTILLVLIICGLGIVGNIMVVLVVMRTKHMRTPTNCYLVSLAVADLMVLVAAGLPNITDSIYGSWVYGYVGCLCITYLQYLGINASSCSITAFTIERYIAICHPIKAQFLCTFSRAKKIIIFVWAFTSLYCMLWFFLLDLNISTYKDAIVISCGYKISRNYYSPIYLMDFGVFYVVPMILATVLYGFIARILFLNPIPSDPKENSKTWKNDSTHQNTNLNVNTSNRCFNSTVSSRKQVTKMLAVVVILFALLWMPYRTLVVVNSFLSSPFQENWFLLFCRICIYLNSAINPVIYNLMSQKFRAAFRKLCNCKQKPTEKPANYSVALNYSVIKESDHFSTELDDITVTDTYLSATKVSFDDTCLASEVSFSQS

Turning to `NCCCCCC(=O)O`, the Potency entry in assay [1], in [2], in [3], in assay [4], in [6] and in [7] was “inactive” in each case. For the same molecule, the Potency entry in assay [8] is “inactive”. Besides, in assay [5], the outcome was inactive.
Consider `Nc1cc(S(=O)(=O)O)cc2cc(S(=O)(=O)O)cc(O)c12`, for which the Potency entry in [1], in assay [9], in assay [2], in [4], in assay [6] and in assay [7] was “inactive” in each case.
As to `CC(C)CCOC(=O)c1ccc(N(C)C)cc1`, the Potency result in assay [1], in [2], in assay [3], in assay [10], in assay [4] and in assay [6] was “inactive” in each case. Also, the Potency entry in assay [7] and in [8] was “inactive” each time. In [5], the molecule was called inactive.
`CCN1CCCC1CNC(=O)c1cc(S(=O)(=O)CC)c(N)cc1OC` (stereo not drawn): the Potency result in assay [1], in assay [2], in assay [3], in assay [10], in [4] and in [6] was “inactive” throughout. For the same molecule, the Potency entry in assay [7] and in [8] was “inactive” each time. In addition, the outcome in assay [5] was inactive.
Regarding `CC(C)CCOCc1ccccc1`, the Potency result in [1], in assay [9], in assay [3], in assay [4], in assay [6] and in assay [7] was “inactive” in each case. Also, the Potency result in assay [8] is “inactive”.
Consider `CC(C)C(=O)c1c(C(C)C)nn2ccccc12`, for which the Potency entry in assay [1], in [2], in [3], in assay [10], in assay [4] and in assay [6] was “inactive” in each case. For the same molecule, the Potency entry in [7] and in assay [8] was “inactive” each time. For the same molecule, the result in [5] was inactive.
Regarding `c1ccc2cc3c(ccc4ccccc43)cc2c1`, the Potency entry in assay [1], in [2], in assay [3], in assay [10], in [4] and in [8] was “inactive” throughout. Moreover, the result in [5] was inactive.
Take `Cc1ccc(S(=O)(=O)Oc2ccc(N=Nc3ccc(-c4ccc(N=Nc5c(O)ccc6cc(S(=O)(=O)O)cc(S(=O)(=O)O)c56)c(C)c4)cc3C)cc2)cc1`: the Potency entry in assay [1], in [2], in assay [3] and in assay [4] was “inactive” in each case. For the same molecule, in [5], the outcome was inactive. For the same molecule, in assay [8], the Potency was 11.2 µM (active) and 8.92 µM (active).
For `C=CC(=O)OCCCCCCCC`, the Potency entry in [1], in assay [2], in assay [3], in assay [10], in assay [4] and in assay [8] was “inactive” each time. In addition, in assay [5], the result was inactive.
Consider `O=Cc1ccc(Cl)cc1`, for which the Potency entry in assay [1], in assay [2], in assay [3], in assay [4], in assay [6] and in assay [7] was “inactive” throughout. The Potency result in assay [8] is “inactive”. Further, the molecule was classed as inactive in assay [5].
Turning to `Cc1cccc2n[nH]nc12`, the Potency result in [1], in assay [2], in assay [3], in [10], in assay [4] and in assay [6] was “inactive” in each case. Moreover, the Potency entry in [7] and in [8] was “inactive” throughout. For the same molecule, the molecule was called inactive in [5].
Turning to `CCc1ccc(C(c2ccc(CC)cc2)C(Cl)Cl)cc1`, the Potency result in assay [1], in assay [2], in assay [3], in assay [10], in assay [4] and in [6] was “inactive” throughout. Besides, the Potency result in assay [7] and in assay [8] was “inactive” in each case. In addition, the result in assay [5] was inactive.
With `Oc1ccc(Cl)cc1Cc1cc(Cl)ccc1O`, the Potency result in assay [1], in assay [2], in [4], in [6] and in [7] was “inactive” in each case. In addition, the Potency in assay [3] is 69.8 µM (active); in assay [8], 35.5 µM (active) and 30.6 µM (active) and 16.8 µM (active). Moreover, in assay [5], the call was inactive.
As to `CN(C)c1ccc(C(=C2C=CC(=[N+](C)C)C=C2)c2ccccc2)cc1`, the Potency result in assay [1] and in assay [7] was “inactive” throughout. Besides, the Potency in assay [2] is 8.63 µM (active) and 6.68 µM (active) and 7.5 µM (active); in [3], 9.69 µM (active) and 7.5 µM (active) and 8.41 µM (active); in assay [10], 8.49 µM (active) [middle of 4 runs]; in [4], 8.49 µM (active) [middle of 4 runs]; in assay [6] it was 26.9 µM (active) and inactive; in assay [8], 2.37 µM (active) [middle of 4 runs]. For the same molecule, the outcome in assay [5] was inactive.
Take `O=C(O)c1cccc(C(=O)O)c1`: the Potency result in assay [1], in assay [2], in assay [3], in assay [10], in [4] and in [6] was “inactive” each time. Besides, the Potency result in assay [7] and in assay [8] was “inactive” throughout. In [5], the result was inactive.
Consider `COc1cc(C(=S)N2CCOCC2)ccc1O`, for which the Potency result in assay [1], in assay [2], in [3], in assay [10], in [4] and in [8] was “inactive” throughout. Moreover, the molecule was called inactive in assay [5].
On to `O=S(=O)(O)c1ccc2nc(-c3ccccc3)[nH]c2c1`, for which the Potency result in assay [1], in assay [9], in assay [6], in assay [7] and in assay [8] was “inactive” throughout. The Potency in assay [3] is 32.7 µM (active) and 8.41 µM (active). Besides, the result in assay [5] was inactive.
With `CC1COc2c(N3CCN(C)CC3)c(F)cc3c(=O)c(C(=O)O)cn1c23` (stereo not drawn), the Potency entry in [1], in assay [2], in assay [3], in [10], in assay [4] and in assay [6] was “inactive” throughout. The Potency result in [7] and in assay [8] was “inactive” in each case. The molecule was classed as inactive in assay [5].
For `c1cnc2cc3c(cc2n1)C1CNCC3C1`, the Potency entry in assay [1], in [2], in [3], in assay [10], in assay [4] and in [6] was “inactive” in each case. The Potency result in assay [7] and in assay [8] was “inactive” each time. For the same molecule, the result in assay [5] was inactive.
For `BrC1CCC(Br)C(Br)CCC(Br)C(Br)CCC1Br` (stereo not drawn), the Potency entry in assay [1] and in assay [10] was “inactive” each time. The Potency in assay [2] was 54.3 µM (active) and 51.7 µM (active); in [3], 30.5 µM (active) and 41.1 µM (active).
Take `CCCN[C@H]1CCc2nc(N)sc2C1`: the Potency result in [1], in [2], in assay [3], in [10], in [4] and in assay [8] was “inactive” in each case.
With `Cc1ccc(-c2cc(C(F)(F)F)nn2-c2ccc(S(N)(=O)=O)cc2)cc1`, the Potency entry in [1], in assay [2], in [10], in assay [4], in [6] and in assay [7] was “inactive” throughout. Also, the Potency in [3] is 76.6 µM (active) and inactive; in assay [8] it was 60.9 µM (active) and inactive. In addition, the result in [5] was inactive.
In the case of `c1ccc2n[nH]nc2c1`, the Potency entry in assay [1], in assay [2], in assay [3], in assay [10], in [4] and in [8] was “inactive” in each case.
Consider `Cc1cc(C(C)(C)C)c(O)c(C(C)(C)C)c1`, for which the Potency entry in assay [1], in assay [2], in assay [3], in assay [10], in [4] and in [6] was “inactive” in each case. Besides, the Potency result in assay [7] and in assay [8] was “inactive” in each case. The call in assay [5] was inactive.
With `NCCO`, the Potency result in assay [1], in assay [2], in assay [3], in assay [10], in assay [4] and in assay [8] was “inactive” in each case. In addition, in assay [5], the molecule was classed as inactive.

Source of the values: PubChem BioAssay (Tox21).
